Each structure is given as a SMILES string. Some compounds were tested as several samples or in several runs, with calls that do not always agree. Activity calls are given as the source filed them. How the source made its calls: active means hit-call score of the fitted dose curve at least 0.9, where 1 is the maximum; inactive means score below 0.9.

Sequence of Paired box protein Pax-6 (Homo sapiens) (P26367 whole entry, looked up): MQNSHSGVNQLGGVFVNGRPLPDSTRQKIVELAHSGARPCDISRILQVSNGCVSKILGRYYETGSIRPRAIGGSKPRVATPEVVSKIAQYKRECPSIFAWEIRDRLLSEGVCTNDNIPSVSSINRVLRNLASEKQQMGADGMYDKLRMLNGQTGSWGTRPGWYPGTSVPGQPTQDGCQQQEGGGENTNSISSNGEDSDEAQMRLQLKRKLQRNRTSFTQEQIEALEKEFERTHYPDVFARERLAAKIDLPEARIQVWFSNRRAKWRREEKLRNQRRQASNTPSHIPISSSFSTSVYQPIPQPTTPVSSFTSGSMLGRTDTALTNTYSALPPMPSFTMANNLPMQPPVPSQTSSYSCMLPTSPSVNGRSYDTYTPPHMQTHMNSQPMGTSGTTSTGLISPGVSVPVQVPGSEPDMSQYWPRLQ

In one experiment the target is Paired box protein Pax-6 (Homo sapiens) (UniProt P26367). As to the kind of experiment: ATG_Pax6_CIS: Attagene CIS-FACTORIAL HepG2 Assay for human Paired Box 6 (PAX6) (AID 2282956). To be noted: HepG2 CIS-FACTORIAL PAX6 reporter transcription, RNA readout; actives raise or lower the signal. In a few lines:
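Fluorescent RT-PCR products separated by capillary electrophoresis report PAX6-linked promoter mRNA in HepG2 cells 24 h post-dose. Curves fitted bidirectionally, DMSO as negative control.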
With `CC1=CC(=O)c2ccccc2C1=O`, the compound was called inactive.
Still for that read-out and setting: the entry for `O=CC(F)(F)C(F)(F)C(F)(F)C(F)F` is “inactive”.
Still for that read-out and setting: the entry for `CCCCCCCCCCCCCCC` is “inactive”.
Same read-out and setting: then `COCN(COC)c1nc(N(COC)COC)nc(N(COC)COC)n1`, with “inactive”.
For the compound `C=CC(C)(CCC=C(C)C)OC(C)=O` (stereo not drawn), the compound was called inactive.
Same read-out and setting: then `O=C(OC(=O)C(F)(F)C(F)(F)F)C(F)(F)C(F)(F)F`, with “inactive”; and `CCOC(=O)CN[C@@H](C(=O)N1CC[C@H]1C(=O)NCc1ccc(/C(N)=N/O)cc1)C1CCCCC1`, with “inactive”.
The same measure, in the same setting: then `CCC(C)c1ccccc1O` (stereo not drawn), with “inactive”.
In the case of `C/C=C/C(=O)C1=C(C)CCCC1(C)C`, the AC50 – broadly, the concentration giving half of the maximal activity seen – is 39.7 µM (active).
For `O=C(NCc1ncc(C(F)(F)F)cc1Cl)c1c(Cl)cccc1Cl`, the compound was classed as inactive.
On to `O=S(=O)(O)C(F)(F)C(F)(F)C(F)(F)C(F)(F)C(F)(F)C(F)(F)C(F)(F)C(F)(F)C(F)(F)C(F)(F)F`, for which the compound was called inactive.
Consider `c1cc2cccc3c4cccc5cccc(c(c1)c23)c54`, for which the outcome was inactive.
Still for that read-out and setting: then `CCOC(C)=O`, with “inactive”; and `Cc1ccccc1OCC(=O)O`, with “inactive”; and `CC(C)(C)c1ccc(CCC=O)cc1`, with “inactive”.
On the same count and under the same terms, then `NNc1nc(-c2ccc([N+](=O)[O-])cc2)cs1`, with “inactive”; and `OCC(F)(F)C(F)(F)C(F)(F)C(F)(F)C(F)(F)C(F)(F)C(F)(F)C(F)(F)C(F)(F)C(F)(F)C(F)(F)F`, with “inactive”; and `CCOC=O`, with “inactive”.
The same measure, in the same setting: the entry for `CCCCCCCCCC=CCC1CC(=O)OC1=O` (stereo not drawn) is “inactive”.

Tested on in a further experiment: not listed separately
As to the kind of experiment: ATG_PXRE_CIS: Attagene CIS-FACTORIAL HepG2 Assay for human Pregnane X Receptor Element (PXRE) (AID 2282957). As to conditions: HepG2 Attagene CIS-FACTORIAL PXRE reporter, mRNA; actives raise or lower the signal. The gist of the method:
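Using HepG2 transfected with multiple reporter transcription units, endogenous factor-driven transcription was scored as reporter mRNA after 24 h exposure.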
Consider `CC(C)(C)C1CCCCC1O` (stereo not drawn), for which the result was inactive.
Same read-out and setting: the entry for `CC(C)CCOCCC(C)C` is “inactive”.
On to `CCCCCCCCCCCCCC[n+]1ccccc1`, for which the AC50 is 11.1 µM (active).
In the case of `CCCCCCCC(OC)OC`, the result was inactive.
The same measure, in the same setting: the entry for `O=C1OC(=O)C(F)(F)C1(F)F` is “inactive”.
Same read-out and setting: the entry for `CC(=O)Nc1ccc(S(N)(=O)=O)cc1` is “inactive”.
Turning to `CCCCCCCCCCCC(=O)NCCCN(C)C`, the AC50 was 5.26 µM (active).
Still for that read-out and setting: the figure for `C[N+](C)(CCCNS(=O)(=O)CCC(F)(F)C(F)(F)C(F)(F)C(F)(F)C(F)(F)C(F)(F)F)CC(=O)[O-]` is 0.00267 µM (active).
As for `CC(O)COc1ccccc1` (stereo not drawn), the half-maximal activity concentration (AC50) was 59.5 µM (active) and the compound was classed as inactive.
On to `CCCCCC(C)OC(=O)COc1ccc(Cl)c2cccnc12` (stereo not drawn), for which the AC50 is 7.22 µM (active).
The same measure, in the same setting: the figure for `CCCCC(CC)C(=O)OCCOCCOCCOCCOC(=O)C(CC)CCCC` (stereo not drawn) is 27.5 µM (active).
As for `CCCCCCCCCCCCOC(=O)c1cc(O)c(O)c(O)c1`, the AC50 is 2.94 µM (active).
Regarding `NCc1cccc(CN)c1`, the compound was called inactive.
On the same count and under the same terms, then `CC(=O)CC(C)C`, with “inactive”; and `COC(=O)C(F)(F)C(F)(F)C(F)(F)F`, with “inactive”; and `CCCCCCCCCCCC[N+](C)(C)CCCCCCCCCCCC`, with “inactive”.
With `FC(F)(F)C(F)(F)C(F)(F)Br`, the compound was called inactive.
With `Oc1cccc2c(O)cccc12`, the concentration at half-maximal activity (AC50) is 27.1 µM (active).

Tested on in another experiment: not listed separately
As to the kind of experiment: ATG_PPRE_CIS: Attagene CIS-FACTORIAL HepG2 Assay for human Peroxisome Proliferator-activated Response Element (PPRE) (AID 2282958). To be noted: HepG2 PPRE cis-element reporter, Attagene transcription factor profiling; actives raise or lower the signal. The gist of the method: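 Endogenous PPRE-driven transcription is measured in HepG2 cells carrying transfected multi-reporter constructs. Reporter transcripts are quantified by RT-PCR, HpaI digestion and capillary electrophoresis 24 h after dosing. DMSO baseline, bidirectional fit.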
As for `CC1=CC(=O)c2ccccc2C1=O`, the outcome was inactive.
On the same count and under the same terms, the entry for `CC(C)(C)C1CCCCC1O` (stereo not drawn) is “inactive”; for `CC(C)CCOCCC(C)C` it is “inactive”; for `CCCCCCCCCCCCCC[n+]1ccccc1` it is “inactive”.
Same read-out and setting: then `CCCCCCCC(OC)OC`, with “inactive”; and `O=CC(F)(F)C(F)(F)C(F)(F)C(F)F`, with “inactive”.
Still for that read-out and setting: then `O=C1OC(=O)C(F)(F)C1(F)F`, with “inactive”; and `COCN(COC)c1nc(N(COC)COC)nc(N(COC)COC)n1`, with “inactive”.
With `CC(=O)Nc1ccc(S(N)(=O)=O)cc1`, the outcome was inactive.
Same read-out and setting: then `CCCCCCCCCCCC(=O)NCCCN(C)C`, with “inactive”; and `C=CC(C)(CCC=C(C)C)OC(C)=O` (stereo not drawn), with “inactive”; and `O=C(OC(=O)C(F)(F)C(F)(F)F)C(F)(F)C(F)(F)F`, with “inactive”.
Same read-out and setting: then `C[N+](C)(CCCNS(=O)(=O)CCC(F)(F)C(F)(F)C(F)(F)C(F)(F)C(F)(F)C(F)(F)F)CC(=O)[O-]`, with “inactive”; and `CCOC(=O)CN[C@@H](C(=O)N1CC[C@H]1C(=O)NCc1ccc(/C(N)=N/O)cc1)C1CCCCC1`, with “inactive”; and `CC(O)COc1ccccc1` (stereo not drawn), with “inactive”.
As for `CCC(C)c1ccccc1O` (stereo not drawn), the call was inactive.
As to `C/C=C/C(=O)C1=C(C)CCCC1(C)C`, the compound was classed as inactive.
On the same count and under the same terms, then `O=C(NCc1ncc(C(F)(F)F)cc1Cl)c1c(Cl)cccc1Cl`, with “inactive”.
The same measure, in the same setting: then `CCCCCC(C)OC(=O)COc1ccc(Cl)c2cccnc12` (stereo not drawn), with “inactive”; and `O=S(=O)(O)C(F)(F)C(F)(F)C(F)(F)C(F)(F)C(F)(F)C(F)(F)C(F)(F)C(F)(F)C(F)(F)C(F)(F)F`, with “inactive”.
On the same count and under the same terms, the entry for `c1cc2cccc3c4cccc5cccc(c(c1)c23)c54` is “inactive”.
Take `CCCCC(CC)C(=O)OCCOCCOCCOCCOC(=O)C(CC)CCCC` (stereo not drawn): the compound was called inactive.
On the same count and under the same terms, then `CCCCCCCCCCCCOC(=O)c1cc(O)c(O)c(O)c1`, with “inactive”.
Same read-out and setting: the entry for `CCOC(C)=O` is “inactive”.
As to `Cc1ccccc1OCC(=O)O`, the outcome was inactive.
The same measure, in the same setting: the entry for `NCc1cccc(CN)c1` is “inactive”; for `CC(C)(C)c1ccc(CCC=O)cc1` it is “inactive”; for `CC(=O)CC(C)C` it is “inactive”.
Still for that read-out and setting: then `NNc1nc(-c2ccc([N+](=O)[O-])cc2)cs1`, with “inactive”.
In the case of `OCC(F)(F)C(F)(F)C(F)(F)C(F)(F)C(F)(F)C(F)(F)C(F)(F)C(F)(F)C(F)(F)C(F)(F)C(F)(F)F`, the compound was called inactive.
On to `COC(=O)C(F)(F)C(F)(F)C(F)(F)F`, for which the call was inactive.
On the same count and under the same terms, then `CCOC=O`, with “inactive”; and `CCCCCCCCCCCC[N+](C)(C)CCCCCCCCCCCC`, with “inactive”.
Still for that read-out and setting: the entry for `FC(F)(F)C(F)(F)C(F)(F)Br` is “inactive”; for `Oc1cccc2c(O)cccc12` it is “inactive”.
